Measurements: PubChem BioAssay
Active and inactive are the calls of the source.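 The calls were made as follows, unless noted: active = visual image review flags a hit and inhibition of aggregation exceeds 20%; inconclusive = visual hit but inhibition at or below 20%; inactive = no hit on visual image review.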

Experiments:
[1] = inhibitors of TNFa-induced NFkB p65 translocation, primary screen, imaging, HUVEC, MLSMR starter and 10KST1 sets (AID 438;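 active = inhibition above 20% together with a positive visual image hit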;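 also: compound added about 3h40 before a 20 min TNFalpha stimulation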;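 as to inhibition: signal is the nuclear over cytoplasmic p65 intensity ratio per well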); conditions: HUVEC TNFa-induced p65 nuclear translocation; cell count: measured here: nuclei count (cytotoxicity indicator), at 2.08 µM; inhibition: at 2 µM, stronger effect = higher value, 0% TNFa-plus-vehicle, 100% no-TNFa wells
[2] = inhibitors of mutant huntingtin aggregation, primary screen, imaging, exon1htt(103Q)mCFP cells, high-content imaging (AID 483); conditions: exon1htt(103Q)mCFP cell line, aggregate imaging, at 2 µM; inhibition of aggregation: stronger effect = higher value; nuclei count: measured here: cell count, toxicity;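 also: compound exposure lasted 3 days before fixation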;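 as to nuclei count: percent of the per-plate median nuclei count of sample wells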
[3] = inhibitors of E-selectin induction by TNFa, primary screen, imaging, HUVEC, immunofluorescence, MLSMR starter and 10KST1 sets (AID 487;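 active = visually confirmed hit in the image check and inhibition above 20%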;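 as to inhibition: signal is fraction of cell area covered by stained E-selectin grains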;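 as to nuclei count: 100% = median nuclei count of all wells on the same plate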); conditions: HUVEC TNFalpha-induced E-selectin immunofluorescence imaging, at 2 µM; inhibition: stronger effect = higher value; nuclei count: measured here: cell number, toxicity
[4] = biological target: Voltage-gated potassium channel subunit beta-2 (Rattus norvegicus) (UniProt P62483); assay: KvBeta enzyme negative modulators, primary screen, biochemical, NADPH fluorescence (AID 622;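 active = fluorescence slope higher than the sample average by over 3 SD, cut at about -0.22 in these data, passing the limit was not always enough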;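 also: slope of raw intensity against log time taken from 70 to 1610 s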); conditions: recombinant KvBeta, 4-cyanobenzaldehyde reduction, at 10 µM, stronger effect = higher value
[5] = biological target: Voltage-gated potassium channel subunit beta-2 (Rattus norvegicus) (UniProt P62483); assay: KvBeta positive modulators, primary screen, biochemical, NADPH fluorescence (AID 623;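 active = NADPH fluorescence slope more negative than the mean of all samples by about 3 SD, 99.7% confidence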;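 also: fluorescence intensity change per second fitted from 20 to 320 s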); conditions: Recombinant KvBeta, NADPH fluorescence decrease slope, 10 min; at 10 µM; stronger effect = lower value
[6] = biological target: Alpha-2C adrenergic receptor (Homo sapiens) (UniProt P18825); assay: modulators of alpha2C/GIRK thallium flux, primary screen, cell-based, HEK293 alpha2C/GIRK1/2 (AID 624;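 active = fluorescence slope after compound addition differing from the mean of all screened samples at 99.7% confidence, in either direction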;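 also: slope of fluorescence ratio to pre-addition baseline per second over 15 to 24 s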); conditions: thallium flux BTC fluorescence, at 10 µM, actives lie on both sides
[7] = inhibitors of Sendai virus-induced IRF3 signaling, primary screen, TLR/RLR signaling modifier project, cell-based, Sendai virus stimulus, luciferase, 10K MLSCN set (AID 602276;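 active = inhibition at or above 50% at 10 µM; inactive = inhibition below 50%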;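 also: firefly luciferase from ISG56 promoter only with Renilla not read in this screen; 0% = Sendai virus plus DMSO and 100% = medium plus DMSO without virus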); conditions: HEK293 RL24 IRF3 luciferase reporter, at 10 µM, stronger effect = higher value
[8] = inhibitors of poly I:C-induced TLR3 signaling, primary screen, cell-based, poly I:C stimulus, luciferase, 10K MLSCN set (AID 602277;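 active = inhibition of the reporter signal at or above 50%; inactive = inhibition below 50%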); conditions: HEK293-TLR3 RL24 IRF3 luciferase reporter, at 10 µM, stronger effect = higher value

Sequence of Alpha-2C adrenergic receptor (Homo sapiens) (P18825 whole entry, looked up): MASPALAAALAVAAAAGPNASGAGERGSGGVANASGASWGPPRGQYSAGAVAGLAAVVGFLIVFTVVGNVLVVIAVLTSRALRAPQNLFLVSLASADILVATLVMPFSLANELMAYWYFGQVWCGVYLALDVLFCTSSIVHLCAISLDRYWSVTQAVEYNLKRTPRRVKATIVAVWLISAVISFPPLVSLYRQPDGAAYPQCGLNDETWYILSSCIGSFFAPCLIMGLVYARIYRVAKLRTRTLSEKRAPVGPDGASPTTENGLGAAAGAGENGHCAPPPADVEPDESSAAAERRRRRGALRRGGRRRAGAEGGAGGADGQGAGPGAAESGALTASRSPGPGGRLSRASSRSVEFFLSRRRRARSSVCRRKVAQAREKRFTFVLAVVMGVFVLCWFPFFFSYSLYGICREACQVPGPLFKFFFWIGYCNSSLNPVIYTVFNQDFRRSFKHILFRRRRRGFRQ
Sequence of Voltage-gated potassium channel subunit beta-2 (Rattus norvegicus) (P62483 whole entry, looked up): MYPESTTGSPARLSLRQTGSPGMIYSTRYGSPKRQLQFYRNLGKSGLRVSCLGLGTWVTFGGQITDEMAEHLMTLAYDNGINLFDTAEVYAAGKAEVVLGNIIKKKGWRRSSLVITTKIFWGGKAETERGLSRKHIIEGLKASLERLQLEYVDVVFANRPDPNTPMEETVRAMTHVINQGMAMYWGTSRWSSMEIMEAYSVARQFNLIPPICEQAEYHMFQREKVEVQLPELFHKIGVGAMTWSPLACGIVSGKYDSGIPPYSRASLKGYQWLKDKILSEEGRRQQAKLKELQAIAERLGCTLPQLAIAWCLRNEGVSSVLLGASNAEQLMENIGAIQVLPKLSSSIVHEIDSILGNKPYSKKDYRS

SMILES	cell count [1]	inhibition [1]	inhibition of aggregation [2]	nuclei count [2]	inhibition [3]	nuclei count [3]	fluorescence slope [4]	NADPH fluorescence slope [5]	slope [6]	inhibition [7]	inhibition [8]
c1ccc(CN2C3=NCCCN3c3ccccc32)cc1	361	-4.7% (inactive)	-10.1% (inactive)	97.9%	-3.7% (inactive)	117%	-0.601 (inactive)	-1.3e-05 (inactive)	0.00493 (inactive)	11.4% (inactive)	22.1% (inactive)
C/C=C(\C)c1nnc(NC(=O)OCC)s1	743	-5% (inactive)	-16% (inactive)	115%	-52% (inactive)	110%	-0.342 (inactive)	-5.8e-05 (inactive)	0.00534 (inactive)	-36.1% (inactive)	-51.1% (inactive)
COc1cccc(OC)c1OCCCSc1nc(C)cc(=O)[nH]1	402	-1.6% (inactive)	1.1% (inactive)	108%	24.3% (inactive)	97.1%	-0.422 (inactive)	-2.1e-05 (inactive)	0.00519 (inactive)	-9.76% (inactive)	-3.85% (inactive)
CC1CCN(C(=O)CCNS(=O)(=O)c2ccccc2)CC1	709	0.4% (inactive)	-20.3% (inactive)	101%	-149% (inactive)	142%	-0.605 (inactive)	-2.3e-07 (inactive)	0.00564 (inactive)	-23.4% (inactive)	-31.3% (inactive)
COCCNC(=O)CCc1nc(-c2ccccc2)no1	294	-5% (inactive)	-9.3% (inactive)	103%	-98.3% (inactive)	123%	-0.504 (inactive)	2.6e-05 (inactive)	0.00646 (inactive)	18.6% (inactive)	16.3% (inactive)
Cc1ncc(CSc2nc3ccccc3[nH]2)c(N)n1	920	11.9% (inactive)	-17.1% (inactive)	115%	-37.5% (inactive)	109%	-0.606 (inactive)	-9.7e-06 (inactive)	0.00699 (inactive)	4.12% (inactive)	-10.7% (inactive)
CC(=O)Nc1ccc(NC(=O)Cn2cc3c(n2)CCC(C)C3)cc1 (stereo not drawn)	549	-6.3% (inactive)	3.5% (inactive)	95.1%	-58.6% (inactive)	103%	-0.284 (inactive)	-4.3e-05 (inactive)	0.00496 (inactive)	16.6% (inactive)	23% (inactive)
O=C1Nc2ccccc2OC1CC(=O)N1CCCC1 (stereo not drawn)	491	-6.6% (inactive)	44.6% (active)	80.1%	-105% (inactive)	115%	-0.522 (inactive)	-1.3e-05 (inactive)	0.00582 (inactive)	6.75% (inactive)	28.5% (inactive)
CCCC1(C(=O)OC)NC(c2cc(OC)c(OC)c(OC)c2)C2C(=O)N(CC)C(=O)C21 (stereo not drawn)	582	5.5% (inactive)	8.1% (inactive)	111%	-37.6% (inactive)	110%	-0.48 (inactive)	3.3e-05 (inactive)	0.0052 (inactive)	-10.2% (inactive)	2.76% (inactive)
COc1ccc(Oc2c(C)oc3cc(OC(=O)N4CCOCC4)ccc3c2=O)cc1	770	-4.9% (inactive)	11.1% (inactive)	95.2%	-28.1% (inactive)	112%	-0.402 (inactive)	2.6e-05 (inactive)	0.00567 (inactive)	3.22% (inactive)	-6.73% (inactive)
CN(C(=O)c1cc2sccc2n1C)C1CCCCC1	227	1% (inactive)	5.1% (inactive)	80.1%	-64% (inactive)	116%	-0.487 (inactive)	2.7e-05 (inactive)	0.00503 (inactive)	-56.2% (inactive)	-93.3% (inactive)
CCn1cc(C(=O)O)c(=O)c2cc(F)c(N3CCN(C(=O)Nc4ccccc4)CC3)cc21	676	-14% (inactive)	27.3% (inactive)	68.8%	-42.9% (inactive)	101%	-0.498 (inactive)	-8.3e-06 (inactive)	0.00493 (inactive)	8.6% (inactive)	10.7% (inactive)
CC(=O)Nc1c(-c2ccc(F)cc2)nc2ccccn12	516	-4.7% (inactive)	16.5% (inactive)	104%	-6.5% (inactive)	88%	-0.551 (inactive)	9e-06 (inactive)	0.00637 (inactive)	11.8% (inactive)	4.82% (inactive)
Cc1onc(-c2ccccc2Cl)c1C(=O)N1CCc2ccccc21	398	-1.3% (inactive)	-6.4% (inactive)	104%	-43.1% (inactive)	110%	-0.405 (inactive)	9.6e-06 (inactive)	0.00452 (inactive)	10.6% (inactive)	34.8% (inactive)
Cc1ccc(S(=O)(=O)C2(C(=O)Nc3nccs3)CC2)cc1	584	6.5% (inactive)	0% (inactive)	95.6%	-69.3% (inactive)	103%	-0.586 (inactive)	-2.1e-05 (inactive)	0.00637 (inactive)	13% (inactive)	32.7% (inactive)
COc1ccccc1C(=O)OCn1nnc2ccccc2c1=O	714	-21.1% (inactive)	6.6% (inactive)	103%	-15.2% (inactive)	106%	-0.421 (inactive)	-4e-05 (inactive)	0.00465 (inactive)	12.3% (inactive)	22.5% (inactive)
Cc1cc2nc(C3CCN(CC4COc5ccccc5O4)CC3)[nH]c2cc1C (stereo not drawn)	746	-8.3% (inactive)	-2.5% (inactive)	92%	-56.9% (inactive)	107%	-0.433 (inactive)	-1.9e-05 (inactive)	0.00449 (inactive)	-0.371% (inactive)	-21.4% (inactive)
CC1=C(C(=O)NCc2ccccc2)C(c2ccccc2OCC(N)=O)NC(=O)N1 (stereo not drawn)	355	-8.1% (inactive)	14.3% (inactive)	96.4%	-16.7% (inactive)	98.2%	-0.428 (inactive)	7.3e-06 (inactive)	0.00981 (inactive)	6.63% (inactive)	14.9% (inactive)
CCOc1ccc(N2CC(C(=O)Nc3ccccc3OC)CC2=O)cc1 (stereo not drawn)	663	-3.4% (inactive)	-8.5% (inactive)	89%	-21.8% (inactive)	126%	-0.404 (inactive)	2.8e-05 (inactive)	0.00536 (inactive)	5.76% (inactive)	-2.71% (inactive)
CCOc1ccc(-c2cn(S(=O)(=O)c3cccc4nsnc34)nc2N)cc1	316	-6.1% (inactive)	8% (inactive)	107%	-29.1% (inactive)	66.8%	-0.484 (inactive)	-3.8e-05 (inactive)	0.00478 (inactive)	10.6% (inactive)	28.6% (inactive)
CCN(CC)c1ccc(NC(=O)CN2C(=O)CC(C)(C)S(=O)(=O)c3ccccc32)c(C)c1	879	5.8% (inactive)	30.2% (inactive)	60.8%	-63.3% (inactive)	125%	-0.465 (inactive)	-2.5e-05 (inactive)	0.00659 (inactive)	10.9% (inactive)	-2.32% (inactive)
COC(=O)c1ccc(NC(=O)C2CC(=O)N(c3cc(C)ccc3C)C2)cc1 (stereo not drawn)	504	6.6% (inactive)	8.1% (inactive)	92.6%	-29.9% (inactive)	95.1%	-0.587 (inactive)	-9.6e-06 (inactive)	0.00549 (inactive)	-15.3% (inactive)	-26.3% (inactive)
Cc1cc(C(=O)NCc2cccnc2)no1	337	4.2% (inactive)	6.9% (inactive)	105%	7.8% (inactive)	102%	-0.5 (inactive)	-8.2e-06 (inactive)	0.00709 (inactive)	11.1% (inactive)	14.3% (inactive)
CCOC(=O)CN(C(=O)c1ccccc1)c1ccccc1C	600	-2.5% (inactive)	-11.5% (inactive)	108%	36% (inactive)	72.6%	-0.419 (inactive)	1.1e-05 (inactive)	0.00342 (inactive)	3.43% (inactive)	31% (inactive)
CCCCCn1c(CN2CCN(c3cccc(Cl)c3)CC2)nc2c1c(=O)n(C)c(=O)n2C	775	0.9% (inactive)	-13% (inactive)	109%	-32.5% (inactive)	113%	-0.371 (inactive)	-6e-05 (inactive)	0.00648 (inactive)	-3% (inactive)	-10.4% (inactive)
Cc1cc(C)nc(SCC(=O)Nc2ccc(S(=O)(=O)Nc3nccs3)cc2)n1	312	9% (inactive)	5.3% (inactive)	97.6%	-21.2% (inactive)	116%	-0.383 (inactive)	-5.8e-05 (inactive)	0.00544 (inactive)	10% (inactive)	32.8% (inactive)
CCN(CC)C(=O)c1ccc(CS(=O)(=O)c2ccc(OC)cc2)o1	560	-2% (inactive)	1.4% (inactive)	102%	-67.7% (inactive)	125%	-0.599 (inactive)	-3e-05 (inactive)	0.00698 (inactive)	-17.1% (inactive)	-10.1% (inactive)
Cc1ccc(S(=O)(=O)NCCOC(=O)Nc2sc(=S)n(C)c2C)cc1	466	1.6% (inactive)	-2.2% (inactive)	103%	15% (inactive)	108%	-0.5 (inactive)	3.3e-05 (inactive)	0.00618 (inactive)	-15% (inactive)	15.5% (inactive)
